# Reference: PubChem BioAssay AID1559 (National Center for Advancing Translational Sciences (NCATS), 2009)
# Inconclusive results are not listed. Values without a mark were called inactive. The source made the active and inactive calls. Calls come from the whole dose curve; as a rule, active = well fitted curve in the direction sought with a large enough effect; inconclusive = small, poorly fitted or top-dose-only effect, or another doubt; inactive = no such curve, though single readings can be large or run the other way.
# Target: Microtubule-associated protein tau (Homo sapiens) (UniProt P10636)
# Sequence (P10636 561-689 P618L limits assumed): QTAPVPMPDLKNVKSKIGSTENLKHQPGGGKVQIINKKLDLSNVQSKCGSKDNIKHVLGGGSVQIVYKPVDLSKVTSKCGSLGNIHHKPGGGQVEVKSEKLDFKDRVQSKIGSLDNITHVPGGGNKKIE
# Assay: Confirmation Concentration-Response Assay for Inhibitors of Tau Fibril Formation, Fluorescence Polarization
# Details: recombinant tau K18 P301L (four-repeat tau fragment) heparin fibrillization, Alexa594 FP; series mostly up to 57.1 µM; activity change, negative = inhibition: at the top concentration
# From the text: NIH Molecular Libraries Probe Production Network [MLPCN] NIH Chemical Genomics Center [NCGC] MLPCN Grant: X01 MH083262-01 Assay Provider: Carlo Ballatore, University of Pennsylvania NCGC Assay Overview: The microtubule-associated protein tau is an abundant protein in the axons of neurons that stabilizes microtubules. With its ability to modulate microtubule dynamics, tau contributes directly or indirectly, to key structural and regulatory cellular functions. Particularly important is the influence tau exerts on axonal transport, which allows signaling molecules, trophic factors and other essential cellular constituents to travel along the axons. Under pathological conditions, tau becomes sequestered into insoluble aggregates called neurofibrillary tangles. This phenomenon is believed to have pathological consequences by promoting axonal transport deficits that ultimately lead to synaptic dysfunction and neuronal loss. To identify inhibitors of tau aggregation, a heparin-induced tau fibril formation assay was used that employed a recombinantly expressed fragment of tau, K18 (Q242-E372), bearing a P301L mutation (Gustke et al. 1994; Hong et al. 1998). […] Gustke, N., B. Trinczek, et al. (1994). "Domains of tau protein and interactions with microtubules." Biochemistry 33(32): 9511-22. Hong, M., V. Zhukareva, et al. (1998). "Mutation-specific functional impairments in distinct tau isoforms of hereditary FTDP-17." Science 282(5395): 1914-7. Li, W. and V. M. Lee (2006). "Characterization of two VQIXXK motifs for tau fibrillization in vitro." Biochemistry 45(51): 15692-701. von Bergen, M., S. Barghorn, et al. (2001). "Mutations of tau protein in frontotemporal dementia promote aggregation of paired helical filaments by enhancing local beta-structure." J Biol Chem 276(51): 48165-74.
# For screening, 2 uL/well human K18 P301L (15 uM unlabeled and 0.24 uM Alexa 594-labeled tau final concentrations) in reagent buffer (100 mM sodium acetate pH 7) was dispensed into black solid 1536-well plates (Grenier) using a solenoid-based dispenser. Following transfer of 23 nL compound or DMSO vehicle by a pin tool, 2 uL/well heparin (20 uM final concentration) in reagent buffer was added and the plate centrifuged 15 s at 1000 RPM. Plates were incubated 6 hr at 37 C and then 1 uL/well ThT (30 uM final concentration) was added. After a 1 hr ambient incubation, the plates were read by an Envision (Perkin Elmer) to monitor Alexa 594 FP (555 nm excitation and 632 nm emission). Keywords: NIH Roadmap, MLPCN, MLI, MLSMR, NCGC, qHTS, tau, tauopathies, Alzheimer's disease, fibril, neurodegeneration, aggregation
Compound,"activity change, negative = inhibition",Potency
CC(C)c1ccc(NS(=O)(=O)c2ccc3[nH]cc(C(=O)NCCc4ccccc4)c(=O)c3c2)cc1,-17.1% [at 100 µM],–
O=C(CSc1nc2scc(-c3ccco3)c2c(=O)n1-c1ccccc1)N1CCOCC1,-7.95%,–
Cn1[nH]c(CSc2ccc(Cl)cc2)cc1=O,-3.05% [at 100 µM],–
Cn1cc(Cl)c(C(=O)Nc2cccc(Cl)c2Cl)n1,-4.85% [at 100 µM],–
NC[C@@H](O)c1ccc(O)c(O)c1,-5.2% [at 100 µM],–
CCOC(=O)c1nn(-c2ccccc2)c(=O)c2c(NC(=O)c3ccccc3)scc12,-5.82%,–
CCOC(=O)c1ccc(-n2nc(C(=O)OCC)c3csc(N)c3c2=O)cc1,-19.3%,–
Cc1ccc(NC(=O)c2c(NC(=O)Cc3ccccc3)sc3c2CCCC3)cc1,-10.5%,–
O=C(Nc1nnc(S(=O)(=O)Nc2ccccc2)s1)C1CCCCC1,-5.85% [at 100 µM],–
Cc1[nH]c(=O)c(C#N)cc1-c1ccncc1,-0.55% [at 100 µM],–
Cc1cc2c(N)cccc2nn1,–,39.8 µM (active)
CCN(CC)S(=O)(=O)c1cccc(NC(=O)Nc2cccc(C(F)(F)F)c2)c1,–,2.82 µM (active)
CCOC(=O)c1nn(-c2ccccc2F)c(=O)c2c(N)scc12,-12.8%,–
CN(c1ccccc1)S(=O)(=O)c1nnc(NC(=O)COc2ccccc2)s1,-3.1% [at 100 µM],–
CCOC(=O)c1nn(-c2ccccc2)c(=O)c(C#N)c1C,-3.79%,–
COC(=O)c1c(NC(=O)C(C)(C)C)sc2c1C(C(=O)OC)CC2 (stereo not given),-2.5% [at 100 µM],–
COc1ccc2c(c1)c(CC(=O)Nc1ccc(C(C)=O)cc1)c(C)n2C(=O)c1ccc(Cl)cc1,-10.6% [at 100 µM],–
Cc1nc2ccccc2oc1=O,-4.6% [at 100 µM],–
O=C(Cc1ccccc1)Nc1sc2c(c1C(=O)Nc1cccc(Cl)c1)CCCC2,0.795%,–
O=C(Cc1ccccc1)Nc1sc2c(c1C(=O)Nc1ccc(Cl)cc1)CCCC2,0.795%,–

Compound,"activity change, negative = inhibition",Potency
Nc1scc2c(C(=O)O)nn(-c3ccccc3)c(=O)c12,–,7.08 µM (active)
COC(=O)CSc1nc2ccc(NC(=O)CSc3nnnn3Cc3ccccc3)cc2s1,-9.6% [at 100 µM],–
Cc1ccc(NCc2cc3cc4c(cc3n(CC(=O)Nc3ccc(C)cc3)c2=O)OCCO4)cc1,-7.5% [at 100 µM],–
COc1c(Cl)cccc1NC(=O)c1c(NC(=O)Cc2ccccc2)sc2c1CCCC2,4.04%,–
CCOC(=O)c1c(N)sc2c1CCOC2,-6.49%,–
O=C(Nc1cccc(-c2nc3ccccc3o2)c1)c1cc([N+](=O)[O-])ccc1N1CCOCC1,-3.1% [at 100 µM],–
O=C(NCCCO)Nc1ccc2nc(-c3ccco3)c(-c3ccco3)nc2c1,–,7.94 µM (active)
S=C1Cc2ccccc2N1,-9.54%,–
O=C(Nc1nc2ccc(S(=O)(=O)N3CCCC3)cc2s1)c1ccc(F)cc1,-4.75% [at 100 µM],–
Cc1ccc(N(C)S(=O)(=O)c2nnc(NC(=O)C3CCCCC3)s2)cc1,-6% [at 100 µM],–
CCOC(=O)c1c(N)sc2c1CN(C)CC2,-13.2%,–
COc1cccc(/C=C2/SC(=S)N(CC(=O)Nc3nnc(C)s3)C2=O)c1,-24.6%,–
CC(=O)Nc1sc(C)c2cnn(-c3ccccc3)c(=O)c12,-5.35%,–
Cc1ccc(SCc2cc(=O)n(C)[nH]2)cc1,-3.6% [at 100 µM],–
O=C(NCc1cccnc1)C1CCN(S(=O)(=O)c2cccs2)CC1,-5.75% [at 100 µM],–
O=C(O)CN1C(=O)/C(=C/c2ccc(-c3cccc(Cl)c3)o2)SC1=S,-8.8% [at 100 µM],–
COC(=O)C1CCc2sc(NC(=O)Cc3ccccc3)c(C(=O)Nc3ccc(Cl)cc3)c21 (stereo not given),2.38%,–
CCOC(=O)N1CCN(C(=O)CN2C(=O)/C(=C\c3cccc(OC)c3)SC2=S)CC1,-18.3%,–
CCOC(=O)c1nn(-c2ccccc2)c(=O)c2c(N)sc(C)c12,-12.8%,–
O=C(Nc1ccccc1)Nc1ccccc1,-2.15% [at 100 µM],–
